{
  "source": "PubChem BioAssay AID2013",
  "about": "(Sanford-Burnham Center for Chemical Genomics, 2009)",
  "note": "The campaign covered roughly 290,000 compounds. About 370 (0.13%) were called active. The entries come from a sample that favours actives as a whole. Results with a measured potency or affinity are listed apart. A number with no mark means an inactive call.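 Rule for the calls: active = spots per cell inhibited over 60%, with over 100 cells counted and total cytoplasm intensity under 500,000; inconclusive = wells with under 100 cells, flagged as likely toxic; inactive = the rest.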",
  "data": [
    {"target": "G-protein coupled receptor 55 (Homo sapiens) (UniProt Q9Y2T6)", "sequence (Q9Y2T6 whole entry, looked up)": "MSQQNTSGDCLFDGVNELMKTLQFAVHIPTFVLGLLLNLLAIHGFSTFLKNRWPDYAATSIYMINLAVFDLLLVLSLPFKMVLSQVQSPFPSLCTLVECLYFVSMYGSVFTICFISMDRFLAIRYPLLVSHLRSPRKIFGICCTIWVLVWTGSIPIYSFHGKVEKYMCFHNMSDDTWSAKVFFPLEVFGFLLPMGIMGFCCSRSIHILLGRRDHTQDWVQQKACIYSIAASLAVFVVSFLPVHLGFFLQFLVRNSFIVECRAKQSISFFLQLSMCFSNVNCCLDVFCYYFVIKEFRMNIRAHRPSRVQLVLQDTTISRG", "assay": "inhibition of LPI-stimulated GPR55 beta-arrestin translocation – imaging, U2OS, beta-arrestin-GFP, LPI agonist, primary screen (AID 2013);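 note: U2OS cells stably carrying GPR55 and arrestin-GFP stimulated by 5 µM LPI near EC80; imaged beta-arrestin-GFP aggregate spots per cell after agonist stimulation; plate controls were LPI-stimulated DMSO wells for no effect and DMSO wells without LPI for full effect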", "details": "LPI antagonism, at 10 µM, stronger effect = higher value", "values": [
      {"smiles": "NC(=S)Cc1nc2n(n1)Cc1ccccc1-2", "inhibition": "5.2%"},
      {"smiles": "CCCCC1(CC(=O)OCC)C(=O)N(c2ccccc2)N(c2ccccc2)C1=O", "inhibition": "17.5%"},
      {"smiles": "O=S(=O)(NCC1CCN(c2ccc(S(=O)(=O)N3CCOCC3)cc2)CC1)c1ccccc1", "inhibition": "0.7%"},
      {"smiles": "COc1ccc(C2c3c(ncn(Cc4ccco4)c3=N)Oc3ccc4ccccc4c32)cc1", "note": "(stereo not drawn)", "inhibition": "27.8%"},
      {"smiles": "O=C(Nc1ccccc1)C(Cl)C(=O)c1ccccc1", "note": "(stereo not drawn)", "inhibition": "6.1%"},
      {"smiles": "[N-]=[N+]=N[C@@H](CCN1CC[C@H](NC(=O)OCc2ccccc2)CCC1=O)c1ccccc1", "inhibition": "6.9%"},
      {"smiles": "CCOC(=O)C(C)(C)N(Cc1ccccc1C)S(=O)(=O)c1ccc(Cl)c([N+](=O)[O-])c1", "inhibition": "44%"},
      {"smiles": "ONC(=Nc1ccccc1)c1ccc(Cl)cc1", "inhibition": "19.2%"},
      {"smiles": "O=C1C(Cc2ccc(Br)cc2)SC(=Nc2ccccc2)N1c1ccccc1", "note": "(stereo not drawn)", "inhibition": "7.8%"},
      {"smiles": "Cc1ccc(C)c(NC(=S)N2CCC(NC(=O)c3ccccc3)CC2)c1", "inhibition": "2.1%"},
      {"smiles": "CN(C)c1ccc(/C=N/n2c(COc3ccccc3)n[nH]c2=S)cc1", "inhibition": "1.6%"},
      {"smiles": "O=C(/C=C/c1ccco1)Nc1ccccc1N1CCOCC1", "inhibition": "10.8%"},
      {"smiles": "CCOC(=O)c1c(NC(=O)c2ccncc2)sc(C)c1C", "inhibition": "-0.7%"},
      {"smiles": "NC(=NC(=O)c1ccccc1)N1CCN(C(c2ccccc2)c2ccccc2)CC1", "inhibition": "22.5%"},
      {"smiles": "COc1ccc(C)cc1NC(=O)c1ccc(OC(F)F)cc1", "inhibition": "3.1%"},
      {"smiles": "COc1cc(/C=N/NC(=O)c2cccc3ccccc23)cc(OC)c1O", "inhibition": "16.9%"},
      {"smiles": "COc1cc(/C=C(\\C#N)C(=O)NC2CCCCC2C)ccc1OS(=O)(=O)c1ccc(C)cc1", "note": "(stereo not drawn)", "inhibition": "28.8%"},
      {"smiles": "Cc1cccc(C)c1NC(=O)C(Cl)C(=O)c1ccccc1", "note": "(stereo not drawn)", "inhibition": "2.5%"},
      {"smiles": "O=C(c1ccccc1)N1N=C(c2ccccc2)CC1c1ccccc1[N+](=O)[O-]", "note": "(stereo not drawn)", "inhibition": "4%"},
      {"smiles": "COc1ccc(NC(=O)CCNS(=O)(=O)c2ccc(C)c(C)c2)cc1OC", "inhibition": "0.7%"},
      {"smiles": "Cc1c(C(=O)NC2CCCCC2C)oc2ccccc12", "note": "(stereo not drawn)", "inhibition": "0.8%"},
      {"smiles": "COc1cc(OC)c(-c2sc(Nc3ccccc3)n[n+]2-c2ccc(F)cc2)cc1OC", "inhibition": "-3%"},
      {"smiles": "Cc1cccc(NC(=O)C2C3C=CC4(O3)C2C(=O)N(CCCN2CCCC2)C4C(=O)NC2CCCC(C)C2C)c1", "note": "(stereo not drawn)", "inhibition": "-6.5%"},
      {"smiles": "N#C/C(=C\\c1ccccc1Br)C(=O)NC1CC1", "inhibition": "-17.2%"},
      {"smiles": "Cc1nc(-c2ccc([N+](=O)[O-])cc2)sc1C(=O)O", "inhibition": "6.9%"},
      {"smiles": "CC(=O)N1CCOc2ccc(S(=O)(=O)Nc3ccc(Cl)cn3)cc21", "inhibition": "-3.3%"},
      {"smiles": "CCc1ccccc1NS(=O)(=O)c1c(C(=O)N2CCCCCC2)c(C)n(C)c1C", "inhibition": "3.1%"},
      {"smiles": "c1ccc(CNc2nc(NCc3ccccc3)c3ccccc3n2)cc1", "inhibition": "72% (active)"},
      {"smiles": "FC(F)(F)c1cccc(Cc2noc(CN3CCC(c4ccncc4)CC3)n2)c1", "inhibition": "5.1%"},
      {"smiles": "O=C(NCc1ccco1)C(=O)NCC1OCCN1C(=O)c1ccc(Cl)cc1", "note": "(stereo not drawn)", "inhibition": "2.4%"},
      {"smiles": "CC(NC(=O)/C(C#N)=C/c1ccc([N+](=O)[O-])o1)c1ccccc1", "note": "(stereo not drawn)", "inhibition": "4.1%"},
      {"smiles": "Cc1cc(C)c(NC(=O)c2ccccc2C(=O)c2ccccc2)c(C)c1", "inhibition": "10.3%"},
      {"smiles": "Cc1cc(C)c2nc(-c3ccccn3)cc(C(=O)Nc3cc(C)on3)c2c1", "inhibition": "1.5%"},
      {"smiles": "Cc1ccc(C)c(NC(=O)c2ccccc2O)c1", "inhibition": "10.8%"},
      {"smiles": "CCOC(=O)C1=C(C(F)(F)F)Nc2ncnn2C1c1cccc(OC)c1OC", "note": "(stereo not drawn)", "inhibition": "13.1%"},
      {"smiles": "COc1ccc(-c2cc(N)n(S(=O)(=O)c3ccc(F)cc3)n2)cc1OC", "inhibition": "1.3%"},
      {"smiles": "COCCCNC(=O)CCc1ccccc1", "inhibition": "-1.2%"},
      {"smiles": "CC1=NN(c2cccc(C(=O)O)c2)C(=O)/C1=C\\C=C\\c1ccco1", "inhibition": "10.3%"},
      {"smiles": "COCCN1C=C(C(=O)OC)C(c2cc3c(cc2Br)OCO3)C(C(=O)OC)=C1", "inhibition": "1%"},
      {"smiles": "Nn1c(COc2cccc(Cl)c2)nc2ccccc2c1=O", "inhibition": "-10.2%"},
      {"smiles": "COc1ccc(NC(=O)/C(Cl)=C(/Cl)S(=O)(=O)Cc2ccc(C)cc2)cn1", "inhibition": "-0.1%"},
      {"smiles": "O=C(Nc1ccccc1O)c1ccc2c(c1)C(=O)N(Cc1ccco1)C2=O", "inhibition": "1.9%"},
      {"smiles": "C=C(C)CNC(=S)NNC(=O)CCn1c2ccccc2c2ccccc21", "inhibition": "-10.4%"},
      {"smiles": "Cc1ccc(CNC(=O)c2ccc(CS(=O)(=O)c3ccccc3C)o2)cc1", "inhibition": "7.3%"},
      {"smiles": "CCOC(=O)c1ccccc1NC(=S)N1CCCCC1", "inhibition": "4.2%"},
      {"smiles": "CCCCNC(=S)N(C)/N=C/c1sc(N2CCCCC2)nc1-c1cccs1", "inhibition": "11.7%"},
      {"smiles": "C#CCOc1c(Br)cc(/C=N/O)cc1OCC", "inhibition": "-2.8%"},
      {"smiles": "O=C(NCc1ccccc1)c1ccc(C2SCC(=O)N2Cc2ccccc2)cc1", "note": "(stereo not drawn)", "inhibition": "4.1%"},
      {"smiles": "COc1cc(NS(=O)(=O)c2ccc(Nc3nc(-c4ccccn4)cs3)cc2)nc(OC)n1", "inhibition": "2.2%"},
      {"smiles": "Cc1ccc(CNc2nc(C)cs2)cc1", "inhibition": "4.7%"},
      {"smiles": "O=C1NC(=O)/C(=C\\c2cn(CC(=O)N3CCOCC3)c3ccccc23)S1", "inhibition": "-3.8%"},
      {"smiles": "Cc1cccn2c(=O)c3cc(C(=O)NC4CCCC4)c(=N)n(C4CCCCC4)c3nc12", "inhibition": "19.8%"},
      {"smiles": "CCn1nc(C)c(/C=N/NC(=O)Cn2nnc(N)n2)c1C", "inhibition": "-1.9%"},
      {"smiles": "CC(C)(C)c1ccc(CN2C(=O)CSC2=O)cc1", "inhibition": "-2.7%"},
      {"smiles": "O=C(CSc1nnc(C2CCCCC2)n1Cc1ccccc1)NCc1ccco1", "inhibition": "-1.4%"},
      {"smiles": "COC(=O)c1cc(C#N)c(Oc2ccc(F)cc2)nc1C", "inhibition": "20.6%"},
      {"smiles": "Cc1[nH]c2ccccc2c1[C@H]1[C@@H](CC#N)C1(C)C", "inhibition": "30.6%"},
      {"smiles": "O=C(N/N=C/c1ccc(Cl)c([N+](=O)[O-])c1)c1cc(-c2ccc3c4c(cccc24)CC3)n[nH]1", "inhibition": "76.6% (active)"},
      {"smiles": "Cc1ccc(-c2csc3ncnc(Oc4cccc5ccc(C)nc45)c23)cc1", "inhibition": "3.8%"},
      {"smiles": "COc1ccc(CCNC2=NCC(C)S2)cc1", "note": "(stereo not drawn)", "inhibition": "6.5%"},
      {"smiles": "c1ccc2c(c1)OCC(c1csc3ncnc(N4CCCCC4)c13)O2", "note": "(stereo not drawn)", "inhibition": "6%"},
      {"smiles": "COC(=O)c1ccc(N(CC(=O)NC2CCCCC2)C(=O)CNC(=O)c2ccco2)cc1", "inhibition": "-3.6%"},
      {"smiles": "O=C(COc1ccc([N+](=O)[O-])cc1)Nc1ccccc1N1CCCC1", "inhibition": "7.8%"},
      {"smiles": "CN(C)c1cc(Nc2cccc(O)c2)c([N+](=O)[O-])c2nonc12", "inhibition": "-9.3%"},
      {"smiles": "COc1ccc(C2c3ccc(O)cc3Oc3ncn(CCN4CCOCC4)c(=N)c32)cc1", "note": "(stereo not drawn)", "inhibition": "18.9%"},
      {"smiles": "COc1ccc(N2C(=O)CSC23C(=O)N2c4c(cccc43)C(C)=CC2(C)C)cc1", "note": "(stereo not drawn)", "inhibition": "-6.8%"},
      {"smiles": "CCOC(=O)c1cn(CC2CC2)c2cc(F)c(F)cc2c1=O", "inhibition": "-1.8%"},
      {"smiles": "CC(C)(C)n1nnnc1C(c1cccs1)N(Cc1cccnc1)Cc1ccco1", "note": "(stereo not drawn)", "inhibition": "57.6%"},
      {"smiles": "Cc1ccc(/C=C2/N=C(c3ccccc3)NNC2=O)cc1", "inhibition": "-5.1%"},
      {"smiles": "COc1ccc(C(=O)NCC2(c3ccc(OC)c(OC)c3)CCCC2)c(OC)c1", "inhibition": "-8.5%"},
      {"smiles": "Cc1cc(-c2ccccc2)c2c(=O)n(-c3ccccc3)[nH]c2n1", "inhibition": "-8.8%"},
      {"smiles": "O=C(Nc1ccccc1Cl)Nc1ccccc1Cl", "inhibition": "1.2%"},
      {"smiles": "CN1C2CCC1/C(=C\\c1ccccc1Cl)C(=O)/C2=C\\c1ccccc1Cl", "inhibition": "-4.7%"},
      {"smiles": "CC(O)CNc1cnccn1", "note": "(stereo not drawn)", "inhibition": "14.2%"},
      {"smiles": "O=[N+]([O-])c1ncn(C23CC4CC(CC(C4)C2)C3)n1", "inhibition": "-8.9%"},
      {"smiles": "COc1cc(NC(=O)C2CCN(S(=O)(=O)c3cccnc3)CC2)cc(OC)c1OC", "inhibition": "8.8%"},
      {"smiles": "Cc1ccc(NC(=O)Nc2cnccn2)c(C)c1", "inhibition": "1.4%"},
      {"smiles": "O=C(O)c1ccc(NC(=S)NC(=O)c2cccc(COc3ccccc3)c2)cc1", "inhibition": "-20.3%"},
      {"smiles": "Oc1ccccc1C1=NN(c2ccccc2)C(c2ccc(F)cc2)C1", "note": "(stereo not drawn)", "inhibition": "-10.6%"},
      {"smiles": "COc1ccc(-c2c3c(=O)n(C)c(=O)n(C)c3cn2-c2cc(OC)ccc2OC)cc1", "inhibition": "11.5%"},
      {"smiles": "COc1cc(S(=O)(=O)N2CCC(C(N)=O)CC2)c(C)cc1C", "inhibition": "-8.6%"},
      {"smiles": "O=C(O)CNS(=O)(=O)c1ccc(-c2ccccc2)cc1", "inhibition": "75.2% (active)"},
      {"smiles": "Cc1ccc(-n2nc(C)c(=O)c(-c3ccccc3)c2NC(=O)C(C)C)cc1", "inhibition": "11.6%"},
      {"smiles": "O=C(NC12CC3CC(CC(C3)C1)C2)c1ccc(-c2ccc(Br)cc2)o1", "inhibition": "63.8% (active)"},
      {"smiles": "O=C(N/N=C/c1ccc(OC(=O)c2ccccc2Cl)cc1)c1cc(O)cc(O)c1", "inhibition": "4.4%"},
      {"smiles": "CCOC(=O)c1c(C)[nH]c(C)c1S(=O)(=O)N(C)CC(=O)Nc1cccc(F)c1", "inhibition": "8%"},
      {"smiles": "COc1ccc(C2c3c(-c4ccccc4O)n[nH]c3C(=O)N2CCc2ccc(OC)c(OC)c2)cc1", "note": "(stereo not drawn)", "inhibition": "9.9%"},
      {"smiles": "CCC(C)n1c(SCC(=O)NC(=O)c2cccn2C)nc2ccccc2c1=O", "note": "(stereo not drawn)", "inhibition": "99.6% (active)"},
      {"smiles": "Cc1ccc(C)c(NC(=O)NNC(=O)CCc2ccccc2)c1", "inhibition": "11%"},
      {"smiles": "CC1=CC(C)(C)N2C(=O)C3(NCCc4c3[nH]c3ccccc43)c3cccc1c32", "note": "(stereo not drawn)", "inhibition": "18.2%"},
      {"smiles": "O=C(N1CCOCC1)C1(c2ccc(Cl)cc2)CCCC1", "inhibition": "44.4%"},
      {"smiles": "CCN(CC)c1ncnc2scc(C3COc4ccccc4O3)c12", "note": "(stereo not drawn)", "inhibition": "31%"},
      {"smiles": "Cc1ccc(N2C(=O)CC(N(CCc3ccccc3)C(=S)Nc3ccc(N(C)C)cc3)C2=O)cc1", "note": "(stereo not drawn)", "inhibition": "0.8%"}
    ]}
  ]
}
